In PubChem BioAssay AID2391 (Southern Research Specialized Biocontainment Screening …, 2010):
The campaign covered roughly 310,000 compounds. About 410 (0.13%) were called active. Roughly 2% stayed inconclusive and do not appear here. The rule behind the calls is not given here. Only a sample is shown. Measured potencies and affinities stand elsewhere.

Assay: RSV antiviral activity via CPE protection, HEp-2 cells, primary 10 µM value included (AID 2391)
Conditions: RSV-induced CPE inhibition, at 10 µM, active compounds read high
In the case of `CCOC(=O)N1CCc2c(sc3c2c(=O)n(-c2ccc(CC)cc2)c(=O)n3CC(=O)NCC2CCCO2)C1` (centres undefined), the CPE inhibition is reported as -1.83% (inactive). With `COc1cc([N+](=O)[O-])cc(/C=N/NC(=O)C(C)Nc2cccc3ccccc23)c1O` (centres undefined) the CPE inhibition was 7.79% (inactive). With `O=C(CNc1cccc2ccccc12)N/N=C/c1ccc([N+](=O)[O-])cc1` the CPE inhibition was 0.72% (inactive). For `Cc1cccnc1NC(=S)Nc1ccc(F)cc1F`, the CPE inhibition was 1.49% (inactive). For `COC(=O)[C@@H]1[C@@H](C)N(Cc2ccccc2)C(=O)N[C@H]1c1cccc(C(F)(F)F)c1`, the CPE inhibition was 3.75% (inactive). With `Cc1cc2nc3n(c2cc1C)CCCN3` the CPE inhibition was 5.29% (inactive). For `O=C(Nc1sc(-c2ccccc2)cc1C(=O)O)c1ccccc1`, the CPE inhibition was 7.6% (inactive). With `CCOC(=O)c1cc(-c2ccccc2)sc1NC(=O)C(C)(C)C` the CPE inhibition was 0.09% (inactive). In the case of `COc1ccc(-c2cc(-c3ccc(C)cc3)nc(SCc3nnc(-c4ccccc4)o3)c2C#N)cc1OC`, the CPE inhibition is reported as 2.51% (inactive). With `Cc1ccc(OCCOC(=O)c2cccc(S(=O)(=O)N3CC(C)OC(C)C3)c2)cc1` (centres undefined) the CPE inhibition was 3.28% (inactive). With `COc1ccc(OC)c(-n2c(C)cc(/C=C3\C(=N)N4N=C(CC(=O)N5CCOCC5)SC4=NC3=O)c2C)c1` the CPE inhibition was 17% (inactive). With `Cc1cc(/C=C2/C(=N)N3C(=NC2=O)SN=C3S(C)(=O)=O)c(C)n1-c1ccc(F)cc1` the CPE inhibition was 7.04% (inactive). For `COc1ccc(-n2c(C)cc(/C=C3\C(=N)N4N=C(CC(=O)N5CCOCC5)SC4=NC3=O)c2C)cc1`, the CPE inhibition was 3.44% (inactive). In the case of `Cc1cc(/C=C2\C(=N)N3N=C(CC(=O)N4CCOCC4)SC3=NC2=O)c(C)n1-c1ccccc1`, the CPE inhibition is reported as 7.24% (inactive). With `COc1cccc(-n2c(C)cc(/C=C3/C(=N)N4C(=NC3=O)SN=C4S(C)(=O)=O)c2C)c1` the CPE inhibition was 16.5% (inactive). For `COc1ccc(/C=C2\C(=N)N3N=C(CC(=O)N4CCOCC4)SC3=NC2=O)cc1`, the CPE inhibition was -0.02% (inactive). For `CCC1=NN2C(=N)/C(=C\c3cccn3-c3ccc(OC)cc3)C(=O)N=C2S1`, the CPE inhibition was 5.71% (inactive). With `O=C(N/N=C/c1ccc(Cl)cc1)C(=O)N1CCCCCC1` the CPE inhibition was -0.12% (inactive). For `O=C(NCc1ccco1)/C(=C\c1cccs1)NC(=O)c1ccco1`, the CPE inhibition was -0.55% (inactive). For `Nc1nc(N2CCCCC2)nc(N2CCCCC2)n1`, the CPE inhibition was 0.85% (inactive). In the case of `NS(=O)(=O)c1ccc(CNS(=O)(=O)c2ccc3c(c2)OCCO3)cc1`, the CPE inhibition is reported as 2.01% (inactive). For `Cc1cc(=O)oc2cc(NC(=O)c3cccc(F)c3)ccc12`, the CPE inhibition was 4.53% (inactive). In the case of `Clc1ccc(-n2c(SCc3nc4ccccc4[nH]3)nnc2-c2ccncc2)cc1`, the CPE inhibition is reported as 0.34% (inactive). For `CC(=O)NC(c1ccc(F)cc1)c1cccnc1` (centres undefined), the CPE inhibition was 1.45% (inactive). In the case of `CCc1nc(SCC(=O)c2cccc([N+](=O)[O-])c2)n[nH]1`, the CPE inhibition is reported as 1.44% (inactive). For `CC(=O)C1=C(C)N(Cc2ccccc2)C(=O)N[C@@H]1c1cccc(C(F)(F)F)c1`, the CPE inhibition was 0.41% (inactive). With `CCN1C(=O)N[C@@H](c2ccc(Br)cc2)C(C(=O)OC)=C1C` the CPE inhibition was 5.67% (inactive). With `CC(=O)C1=C(C)N(Cc2ccccc2)C(=O)N[C@H]1c1cccc(C(F)(F)F)c1` the CPE inhibition was 4.45% (inactive). In the case of `COC(=O)C1=C(C)N(Cc2ccccc2)C(=O)N[C@H]1c1cccc(F)c1`, the CPE inhibition is reported as 3.4% (inactive). In the case of `CCN1C(=O)N[C@H](c2ccc(Br)cc2)C(C(=O)OC)=C1C`, the CPE inhibition is reported as 0.05% (inactive). With `COC(=O)C1=C(C)N(Cc2ccccc2)C(=S)N[C@H]1c1ccccc1` the CPE inhibition was 14.1% (inactive). With `O=C(CSc1nccc(=O)[nH]1)c1ccccc1Br` the CPE inhibition was 2.89% (inactive). For `COc1ccc(C)cc1NC(=O)CSc1nnnn1C1CCCC1`, the CPE inhibition was 2.31% (inactive). With `Cc1cc(=O)[nH]c(NCc2ccc(Cl)cc2)n1` the CPE inhibition was 0.3% (inactive). With `Cc1ccsc1C(=O)NNC(=O)C1C2C=CC(C2)C1C(=O)O` (centres undefined) the CPE inhibition was 0.87% (inactive). In the case of `COc1ccc(OCc2nnc(SCC(=O)Nc3cccc(Cl)c3)o2)cc1`, the CPE inhibition is reported as 2.31% (inactive). In the case of `CSc1nnc(-c2sc3cc(Cl)ccc3c2Cl)n1C`, the CPE inhibition is reported as 14% (inactive). With `CCn1c(SC)nnc1-c1nnc(SC)n1CC` the CPE inhibition was 3.28% (inactive). In the case of `O=C(Cn1nc(-c2ccccc2)c2ccccc2c1=O)Nc1ccc(F)cc1`, the CPE inhibition is reported as 2.89% (inactive). For `COc1ccc(CNC(=O)c2coc(=O)c3ccccc23)c(OC)c1`, the CPE inhibition was -0.36% (inactive). With `COc1ccc(CNC(=O)c2coc(=O)c3ccccc23)cc1` the CPE inhibition was 5.17% (inactive). In the case of `C#CCn1c(S(=O)(=O)Cc2ccc(OC)cc2)nc(-c2ccccc2)c1-c1ccccc1`, the CPE inhibition is reported as 3.68% (inactive). For `C#CCn1c(S(=O)(=O)Cc2ccccc2Cl)nc(-c2ccccc2)c1-c1ccccc1`, the CPE inhibition was -0.31% (inactive). With `Cc1cc([N+](=O)[O-])nn1CCCC(=O)O` the CPE inhibition was 5.17% (inactive). In the case of `CN(NC(=O)c1cccc(Cl)c1)c1nc(-c2ccccc2)nnc1C(F)(F)F`, the CPE inhibition is reported as 3.22% (inactive). For `CCN(CC(=O)Nc1cc(Cl)ccc1C)C(=O)CSCc1c(C)noc1C`, the CPE inhibition was 16.3% (inactive). For `CCN(CC(=O)Nc1cc(Cl)ccc1C)C(=O)CCOc1ccc(C)cc1`, the CPE inhibition was 0.1% (inactive). For `COc1cc(C(=O)NCC(=O)N/N=C/c2c(C)[nH]c3ccccc23)cc(OC)c1OC`, the CPE inhibition was 3.1% (inactive). With `COc1ccc(C(=O)NCC(=O)N/N=C/c2c(C)[nH]c3ccccc23)cc1` the CPE inhibition was 6.54% (inactive). With `CC(=O)c1ccc(N2CCN(C(=O)c3nn(Cc4ccccc4)c(=O)c4ccccc34)CC2)cc1` the CPE inhibition was 5.5% (inactive). In the case of `COc1ccc(NC(=O)Cn2nnc(-c3ccccc3NC(=O)c3ccco3)n2)cc1`, the CPE inhibition is reported as 0.17% (inactive). With `COc1ccccc1NC(=O)c1sc2ncn(Cc3cccc4ccccc34)c(=O)c2c1C` the CPE inhibition was 2.87% (inactive). For `COc1ccccc1N(CC(=O)Nc1ccc(F)c(F)c1)S(C)(=O)=O`, the CPE inhibition was 0.09% (inactive). For `Nc1ccn([C@@H]2O[C@H](CO)[C@@H](O)C2O)c(=O)n1` (some centres undefined), the CPE inhibition was -2.12% (inactive). For `Nc1ccn([C@@H]2O[C@H](CO)[C@@H](O)[C@@H]2O)c(=O)n1`, the CPE inhibition was -0.64% (inactive). In the case of `O=c1ccn([C@@H]2O[C@H](CO)[C@@H](O)[C@H]2O)c(=O)[nH]1`, the CPE inhibition is reported as -0.56% (inactive). For `O=c1[nH]c(=O)n(C2OC(CO)C(O)C2O)cc1Br` (centres undefined), the CPE inhibition was -0.14% (inactive). With `CCOc1ccccc1Nc1cc(C)nc2nnnn12` the CPE inhibition was -1.74% (inactive). With `Cc1ccc(S(=O)(=O)[N-]c2nc3ccccc3nc2-n2cc[n+](CCC(C)C)c2)cc1` the CPE inhibition was 0.13% (inactive). For `COc1cc(NC(=S)N2CCN(Cc3ccccc3)CC2)cc(OC)c1`, the CPE inhibition was 4.9% (inactive). For `Cc1cc(/C=C2/NC(=O)NC2=O)c(C)n1-c1ccccn1`, the CPE inhibition was 2.98% (inactive). For `Cc1cc(/C=C2/NC(=O)NC2=O)c(C)n1C`, the CPE inhibition was 3.8% (inactive). For `Cc1cc(/C=C2/NC(=O)NC2=O)c(C)n1-c1ccncc1`, the CPE inhibition was 19.7% (inactive). In the case of `Cc1cc(/C=C2/C(=O)NN(c3ccccc3)C2=O)c(C)n1-c1cccc(O)c1`, the CPE inhibition is reported as 1.07% (inactive). With `Cc1cccc(-n2c(C)cc(/C=C3\NC(=O)NC3=O)c2C)c1` the CPE inhibition was 5.86% (inactive). In the case of `Cc1cc(/C=C2\C(=O)NN(c3ccccc3)C2=O)c(C)n1-c1ccccc1O`, the CPE inhibition is reported as -1.31% (inactive). With `O=C(NNC1=NS(=O)(=O)c2ccccc21)c1ccccc1Cl` the CPE inhibition was 1.71% (inactive). For `CC(CC(=O)NC1CCCCC1)S(=O)(=O)c1ccc2c(c1)CCN2C(=O)C1CC1` (centres undefined), the CPE inhibition was 0.99% (inactive). For `CCC(=O)Nc1ccc(C(=O)CSc2nnc(-c3cccnc3)o2)cc1`, the CPE inhibition was -0.13% (inactive). In the case of `COc1cc([N+](=O)[O-])ccc1NC(=O)CSc1ccccn1`, the CPE inhibition is reported as 4.53% (inactive). In the case of `O=C(Nc1ccc(O)c2c(=O)cc(-c3ccccc3Cl)oc12)c1cccc(Cl)c1`, the CPE inhibition is reported as -0.66% (inactive). In the case of `CSc1cc(-c2ccc(Cl)cc2)c(C(=O)NN)s1`, the CPE inhibition is reported as 0.87% (inactive). For `COC(=O)c1nc(N)sc1C`, the CPE inhibition was 1.76% (inactive). In the case of `COc1ccc(S(=O)(=O)N2CC(C(=O)O)Oc3ccc(CC(=O)O)cc32)cc1` (centres undefined), the CPE inhibition is reported as 1.19% (inactive). With `O=C(Nc1ccc(N2CCOCC2)c(Cl)c1)c1cccnc1` the CPE inhibition was 4.29% (inactive). In the case of `O=C(Nc1ccc(N2CCCC2)c(Cl)c1)c1cccnc1`, the CPE inhibition is reported as 5.52% (inactive). In the case of `O=C(CSc1nnc2ccccn12)NC(=O)NC1CCCC1`, the CPE inhibition is reported as 0.11% (inactive). For `COc1cccc(OC)c1C(=O)Nc1ccc(C)cc1C(=O)c1ccccc1`, the CPE inhibition was 6.46% (inactive). With `Cc1nc(CCNS(=O)(=O)c2cccnc2)cs1` the CPE inhibition was -0.89% (inactive). For `O=C(Nc1ccc([N+](=O)[O-])cc1)c1cn(-c2ccccc2)nc1-c1cc2ccccc2o1`, the CPE inhibition was 0.46% (inactive). In the case of `COc1ccc(NC(=O)c2cn(-c3ccccc3)nc2-c2cc3ccccc3o2)cc1`, the CPE inhibition is reported as 14.1% (inactive). For `COc1cc(C=O)ccc1OCc1cccc(Br)c1`, the CPE inhibition was 1.17% (inactive). In the case of `CC(=O)Nc1cccc(NC(=O)c2cccc(S(=O)(=O)N3CCN(Cc4ccccc4)CC3)c2)c1`, the CPE inhibition is reported as 1.07% (inactive). With `O=C(Nc1ccc2c(c1)OCO2)[C@@H]1[C@@H]2C(=O)N(C3CCCCC3)C(=O)[C@@H]2C2c3ccccc3C=CN21` (some centres undefined) the CPE inhibition was 2.62% (inactive). In the case of `COc1ccc(C(C[N+](=O)[O-])c2c(C)cc3ccccn23)c(OC)c1` (centres undefined), the CPE inhibition is reported as 3.91% (inactive). With `COc1ccc(C(C[N+](=O)[O-])c2c(-c3ccccc3)cc3ccccn23)cc1` (centres undefined) the CPE inhibition was 7.08% (inactive). In the case of `COC(=O)CSc1nc2ccc(NC(=O)CSc3nnnn3Cc3ccccc3)cc2s1`, the CPE inhibition is reported as 1.43% (inactive). In the case of `COc1ccccc1OCCOCCOc1c(C)cc(C)cc1Br`, the CPE inhibition is reported as 1.97% (inactive). For `CCOc1ccccc1CNC(=O)c1c([N+](=O)[O-])c(C)nn1C`, the CPE inhibition was 0.22% (inactive). For `COc1ccccc1CNC(=O)c1oc2ccccc2c1C`, the CPE inhibition was 1.89% (inactive). In the case of `COc1ccccc1CNC(=O)c1cc2c(=O)[nH]c3ccccc3c2n1C`, the CPE inhibition is reported as 16.5% (inactive). For `CCOc1ccccc1CNC(=O)c1cn(C)c(=O)c2c1c1ccccc1n2C`, the CPE inhibition was 6.47% (inactive). For `CCOc1ccccc1CNC(=O)c1cc2occc2n1C`, the CPE inhibition was 2.63% (inactive). For `CCOc1ccccc1CNC(=O)Cn1c(=O)oc2ccccc21`, the CPE inhibition was -0.15% (inactive).
